# Screen size: about 280,000 compounds; about 1,100 (0.39%) were called active. About 7% were inconclusive and are not listed. Calls come from the whole dose curve; as a rule, active = well fitted inhibition curve with a large enough effect; inconclusive = small, poorly fitted or top-dose-only effect, or effect the other way; inactive = flat fitted curve, though single readings scatter. Many of the other results were omitted from the sample, so actives are more common in it than they were.
# Molecular target: Microtubule-associated protein tau (Homo sapiens) (UniProt P10636)
# Assay: qHTS for Inhibitors of Tau Fibril Formation, Fluorescence Polarization; note: nearly all actives have a fitted effect of over 55% in size
# Conditions: K18 P301L tau heparin fibrillization, Alexa594 FP, 6 h; series mostly up to 57.7 µM; activity, negative = inhibition: at the top concentration
# Source text: NIH Molecular Libraries Probe Production Network [MLPCN]
# NIH Chemical Genomics Center [NCGC]
# Assay Provider: Carlo Ballatore, University of Pennsylvania
# The microtubule-associated protein tau is an abundant protein in the axons of neurons that stabilizes microtubules. With its ability to modulate microtubule dynamics, tau contributes directly or indirectly, to key structural and regulatory cellular functions. Particularly important is the influence tau exerts on axonal transport, which allows signaling molecules, trophic factors and other essential cellular constituents to travel along the axons. Under pathological conditions, tau becomes sequestered into insoluble aggregates called neurofibrillary tangles. This phenomenon is believed to have pathological consequences by promoting axonal transport deficits that ultimately lead to synaptic dysfunction and neuronal loss. To identify inhibitors of tau aggregation, a heparin-induced tau fibril formation assay was used that employed a recombinantly expressed fragment of tau, K18 (Q242-E372), bearing a P301L mutation (Gustke et al. 1994; Hong et al. 1998).
# Gustke, N., B. Trinczek, et al. (1994). "Domains of tau protein and interactions with microtubules." Biochemistry 33(32): 9511-22.
# Hong, M., V. Zhukareva, et al. (1998).
# Li, W. and V. M. Lee (2006). "Characterization of two VQIXXK motifs for tau fibrillization in vitro." Biochemistry 45(51): 15692-701.
# von Bergen, M., S. Barghorn, et al. (2001). "Mutations of tau protein in frontotemporal dementia promote aggregation of paired helical filaments by enhancing local beta-structure." J Biol Chem 276(51): 48165-74.
# NCGC Assay Protocol Summary:
# For screening, 2 uL/well human K18 P301L (15 uM unlabeled and 0.24 uM Alexa 594-labeled tau final concentrations) in reagent buffer (100 mM sodium acetate pH 7) was dispensed into black solid 1536-well plates (Grenier) using a solenoid-based dispenser. Following transfer of 23 nL compound or DMSO vehicle by a pin tool, 2 uL/well heparin (20 uM final concentration) in reagent buffer was added and the plate centrifuged 15 s at 1000 RPM. Plates were incubated 6 hr at 37 C and then 1 uL/well ThT (30 uM final concentration) was added. After a 1 hr ambient incubation, the plates were read by an Envision (Perkin Elmer) to monitor Alexa 594 FP (555 nm excitation and 632 nm emission).
# Keywords: NIH Roadmap, MLPCN, MLI, MLSMR, NCGC, qHTS, tau, tauopathies, Alzheimer's disease, fibril, neurodegeneration, aggregation
# % is set by controls: 0 for no effect and ±100 for the full control effect; potency is the fitted concentration of half-maximal effect.
# Chain of Microtubule-associated protein tau (Homo sapiens) (P10636 561-689 P618L limits assumed): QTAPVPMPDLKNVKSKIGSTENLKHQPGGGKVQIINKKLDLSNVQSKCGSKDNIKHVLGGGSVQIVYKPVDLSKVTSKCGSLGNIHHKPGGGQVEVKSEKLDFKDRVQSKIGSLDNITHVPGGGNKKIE
Compound,Potency,"activity, negative = inhibition"
CCCN(C/C=C/I)C1CCc2ccc(O)cc2C1 (stereo not given),,-3.39% (inactive)
CC[N+](C)(CC)CCC[n+]1c(-c2ccccc2)c2cc(N)ccc2c2ccc(N)cc21,6.31 µM (active),
c1ccc2sc(SNC3CCCCC3)nc2c1,,2.44% (inactive)
CN(C)[C@@H]1C(=O)C(C(N)=O)=C(O)[C@@]2(O)C(=O)C3=C(O)c4c(O)cccc4[C@@](C)(O)C3CC12 (stereo not given in full),,-1.29% (inactive)
CO[C@@H]1C[C@@H](C[C@H]2CC[C@H](C)[C@@H]([C@@H](C)C(=O)O)O2)O[C@]2(O[C@](C)([C@H]3CC[C@@](C)(C4OC([C@H]5O[C@@](O)(CO)[C@H](C)C[C@@H]5C)C[C@@H]4C)O3)C[C@H]2C)[C@@H]1C (stereo not given in full),,-0.541% (inactive)

# — PubChem BioAssay AID1468 (National Center for Advancing Translational Sciences (NCATS), 2008)
